One may read the AC50 as the concentration at which the activity in the assay is half-maximal.

Experimental findings from PubChem BioAssay (EPA / NIEHS) are described below.

Inconclusive results are not listed. Active and inactive are the calls of the source. The calls were made as follows, unless noted: active = hit-call score of the fitted dose curve at least 0.9, where 1 is the maximum; inactive = score below 0.9.

The nature of experiment [1]: CCTE_Shafer_MEA_acute_spike_number: CCTE's Neural Acute Assay for Total Number of Spikes, Shafer Lab (AID 2284008).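 As to AC50: curve fitted for decrease in spike count so AC50 reflects inhibitors.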 In short, it runs like this: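 Primary rat cortical neurons on 16-electrode MEA wells; on DIV 13 or 15, 40-min baseline then 40-min recording with compound (0.03-40 uM) at 37 C. Spikes detected at 8x rms noise; percent change versus baseline, DMSO as negative control.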

Experiment [2] is described as follows: CCTE_Shafer_MEA_acute_firing_rate_mean: CCTE's Neural Acute Assay for Mean Firing Rate, Shafer Lab (AID 2284009).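 Also: analyzed for loss of signal so actives lower firing rate relative to DMSO.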 In outline:
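Primary rat cortical neurons on 16-electrode MEA wells were exposed on DIV 13 or 15 to compound (0.03-40 uM). Spike counts per recording time, averaged over electrodes, were compared between 40-min baseline and 40-min post-exposure recordings as percent change.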

Experiment [3] in a line: CCTE_Harrill_HTTr_Viability_MCF7: CCTE's 6-hour Cell Viability Assessment for the High-Throughput Transcriptomics (HTTr) Platform, in MCF-7 cells cultured in DMEM + 10% fetal bovine serum, Harrill Lab (AID 2284010). In short, it runs like this: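 PI exclusion, high-content imaging; 8-pt dilution series, 6 h exposure; bidirectional fit vs DMSO (neg. ctrl/baseline); gain of signal = loss of membrane integrity.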

A short description of experiment [4]: CCTE_Harrill_HTTr_Apoptosis_MCF7: CCTE's 6-hour Apoptosis Assessment for the High-Throughput Transcriptomics (HTTr) Platform, in MCF-7 cells cultured in DMEM + 10% fetal bovine serum, Harrill Lab (AID 2284011). In outline:
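MCF-7 cells in DMEM + 10% fetal bovine serum were exposed to chemicals for 6 hours over an eight-point dilution series. Caspase-3/7 activation was imaged by high content imaging with CellEvent Caspase 3/7 Green; bidirectional fitting used DMSO as baseline.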

Experiment [5] can be described thus: CCTE_Harrill_HTTr_CellCount_MCF7: CCTE's Cell Proliferation Assessment for the High-Throughput Transcriptomics (HTTr) Platform, Harrill Lab (AID 2284012; active = hit-call score of the fitted dose curve at least 0.9, where 1 is the maximum;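 also: count of Hoechst-stained nuclei per well by high-content imaging in MCF-7 cells; cells exposed to compound for six hours; intended direction is loss of nuclei count meaning fewer cells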). In short, it runs like this: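 Readout: Hoechst nuclear count by high-content imaging. MCF-7, 8-point dilution series, 6 h exposure. Bidirectional fit vs DMSO baseline.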
The nature of experiment [6]: CCTE_Shafer_MEA_acute_burst_number: CCTE's Neural Acute Assay for Single-Electrode Bursts, Shafer Lab (AID 2284013). In outline: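 Primary rat cortical neurons on 16-electrode MEA wells, DIV 13 or 15, exposed to compound (0.03-40 uM; ≥3 wells); 40-min recordings at 37 C before and after treatment. Burst count expressed as percent change from baseline, DMSO as negative control.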

Experiment [7] can be described thus: CCTE_Shafer_MEA_acute_burst_duration_mean: CCTE's Neural Acute Assay for Mean Burst Duration, Shafer Lab (AID 2284014).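 Also: hits are decreases in mean burst duration relative to DMSO controls.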 In short, it runs like this: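 Mean burst duration was compared between a 40 min baseline and a 40 min recording in the presence of compound (0.03-40 uM, 37 C), giving percent change per well. Cultures were rat cortical neurons at DIV 13 or 15; wells needed ≥10 active electrodes.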

Experiment [8] is described as follows: CCTE_Shafer_MEA_acute_per_burst_spike_number_mean: CCTE's Neural Acute Assay for Average Number of Spikes Per Burst, Shafer Lab (AID 2284015).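 Also: hits are decreases in mean spikes per burst versus baseline.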 In short, it runs like this:
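Rat primary cortical neurons on 48-well MEAs (DIV 13 or 15) were treated with 0.03-40 uM compound at 37 C. Mean spikes per burst over 40 min were recorded before and after exposure and expressed as percent change from baseline, relative to DMSO.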

Experiment [9] can be described thus: CCTE_Shafer_MEA_acute_burst_percentage_mean: CCTE's Neural Acute Assay for Percentage of Spikes in a Burst, Shafer Lab (AID 2284017).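 As to AC50: curve fitted for loss of signal so potency reflects decreased burst percentage.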 In short, it runs like this: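 Primary rat cortical neurons on 48-well MEA plates, treated on DIV 13 or 15 at 0.03-40 uM. Spikes detected at 8x rms noise at 37C; percent change from 40-min baseline to 40-min post-dose recording, fitted versus DMSO.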

The nature of experiment [10]: CCTE_Shafer_MEA_acute_burst_percentage_std: CCTE's Neural Acute Assay for Standard Deviation of Burst Percentage, Shafer Lab (AID 2284018).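 Also: fitted in the negative direction so actives lower burst percentage SD.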 In short, it runs like this: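 Value is percent change from baseline in the across-electrode SD of spikes-in-bursts percentage, wells with >/= 10 active electrodes. Acute 40-min exposure to 0.03-40 uM on DIV 13 or 15 rat cortical cultures, recorded at 37 C after 40-min baseline.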

A short description of experiment [11]: CCTE_Shafer_MEA_acute_per_network_burst_spike_number_mean: CCTE's Neural Acute Assay for Average Number of Spikes in a Network Burst, Shafer Lab (AID 2284019).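 As to AC50: curve fitted for loss of signal so actives reduce spikes per network burst.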 In short, it runs like this:
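Percent change from baseline in mean spikes per network burst, spikes detected at 8x rms noise. Each compound at 0.03-40 uM in at least three wells of rat cortical cultures, recorded 40 min before and 40 min during exposure.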

The nature of experiment [12]: CCTE_Shafer_MEA_acute_per_network_burst_spike_number_std: CCTE's Neural Acute Assay for Standard Deviation of Number of Spikes in a Network Burst, Shafer Lab (AID 2284020).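 Also: fitted for decrease in spike-number SD versus DMSO so actives lower it.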 In outline: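 Endpoint: percent change from 40 min baseline in standard deviation of spikes per network burst, after 40 min compound exposure (0.03-40 uM, 37 C). Cortical rat neurons on MEA at DIV 13 or 15; spikes detected at 8x rms noise, 300-5000 Hz band-pass.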

Experiment [13] in a line: CCTE_Simmons_MITO_basal_resp_rate: CCTE's HepG2 Seahorse XF Respirometric Screening Assay at Basal Respiratory State, Simmons Lab (AID 2284001). To be noted: actives raise or lower the signal. In outline: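 Basal-phase OCR in HepG2 cells, read at 6-min intervals across a 72-min run, with test compound injected at 125 nM–100 uM final (7 points). Fitted both directions against DMSO; three biological replicates per concentration.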

The nature of experiment [14]: CCTE_Simmons_MITO_max_resp_rate: CCTE's HepG2 Seahorse XF Respirometric Screening Assay at Maximal Respiratory State [uncoupled], Simmons Lab (AID 2284002). To be noted: actives raise or lower the signal. In short, it runs like this:
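HepG2 oxygen consumption was read on a Seahorse XF96 after FCCP uncoupler injection, following test compound injection; 7 concentrations, 125 nM–100 uM final, three biological replicates. Bidirectional fitting against DMSO vehicle baseline.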

Experiment [15] can be described thus: CCTE_Simmons_MITO_viability: CellTiter-Glo Viability Assessment for CCTE's HepG2 Seahorse XF Respirometric Screening Assay [post-hoc], Simmons Lab (AID 2284007; active = hit-call score of the fitted dose curve at least 0.9, where 1 is the maximum). In outline:
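Luciferase-coupled ATP luminescence, single endpoint. HepG2, post-respirometry. Compound 125 nM–100 uM final, 7 conc., 90 min. n=3 biological, technical singles. DMSO vehicle/baseline; dichlone 10 nM–100 uM, 8 conc., as positive control.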
(ATP-based viability assays read luminescence as a measure of living cells.)

On to `O=C(O)c1ccccc1`, for which the result in [1], in [2], in [3], in [4], in experiment [5] and in experiment [6] was inactive. In addition, the compound was called inactive in experiment [7], in experiment [8], in [9], in experiment [10], in experiment [11] and in [12].
Consider `CCCCOC(=O)C(C)Oc1ccc(Oc2ccc(C(F)(F)F)cn2)cc1` (stereo not drawn), for which the result in experiment [13], in [14], in experiment [15], in experiment [3] and in experiment [4] was inactive.
With `C#C[C@]1(O)CC[C@H]2[C@@H]3CCC4=CC(=O)CC[C@@H]4[C@H]3CC[C@@]21CC`, the result in experiment [3], in experiment [4] and in experiment [5] was inactive.
On to `CCNc1nc(N)nc(Cl)n1`, for which the result in [1], in experiment [2], in experiment [3], in experiment [4], in experiment [6] and in [7] was inactive. Also, the outcome in experiment [8], in [9], in experiment [10], in [11] and in experiment [12] was inactive.
As for `C#CCOC(=O)[C@@H](C)Oc1ccc(Oc2ncc(Cl)cc2F)cc1`, the call in experiment [1], in experiment [2], in experiment [3], in experiment [4], in experiment [6] and in experiment [7] was inactive. The result in [8], in [9], in experiment [10], in experiment [11] and in experiment [12] was inactive.
Turning to `CC(=O)[C@H]1CC[C@H]2[C@@H]3CCC4=CC(=O)CC[C@]4(C)[C@H]3CC[C@]12C`, the AC50 in [13] was 10.1 µM (active); in experiment [14], 13.4 µM (active). Further, the compound was called inactive in [15], in experiment [3], in experiment [4] and in experiment [5].
With `CCC(C)OC(=O)N1CCCCC1CCO` (stereo not drawn), the result in experiment [3] and in experiment [4] was inactive.
Turning to `OB(O)O`, the compound was called inactive in [1], in [2], in [3], in [4], in [5] and in experiment [6]. Also, the compound was called inactive in experiment [7], in experiment [8], in experiment [9], in [10], in [11] and in experiment [12].
As for `Oc1ccc(C(c2ccc(O)cc2)C(Cl)(Cl)Cl)cc1`, the AC50 in experiment [13] is 18.8 µM (active); in experiment [14], 21.7 µM (active); in experiment [1], 4.04 µM (active); in [2], 4.04 µM (active); in [6] it was 2.22 µM (active); in experiment [9], 5.91 µM (active). Besides, the AC50 in experiment [10] is 20 µM (active); in experiment [11], 3.02 µM (active); in experiment [12], 5 µM (active). In addition, the result in [3], in experiment [4], in experiment [5], in experiment [7] and in [8] was inactive.
For the compound `CCCN(CCC)c1c([N+](=O)[O-])cc(C(F)(F)F)c(N)c1[N+](=O)[O-]`, the outcome in [1], in experiment [2], in experiment [4], in experiment [5], in experiment [6] and in experiment [7] was inactive. The call in [8], in [9], in experiment [11] and in [12] was inactive. Also, the results for the AC50 in experiment [3] and in experiment [10] were 68.1 µM (active) and 31.1 µM (active), respectively.
